Test results reported in PubChem BioAssay (EPA / NIEHS).
“And” between values parts separate entries of the source, which are not always exact repeats. Equal values may be shown once. The source made the active and inactive calls. How the source made its calls: active means hit-call score of the fitted dose curve at least 0.9, where 1 is the maximum; inactive means score below 0.9.

How the values were obtained:
[1] = target: Bile acid receptor (Homo sapiens) (UniProt Q96RI1); assay: ATG_IR1_CIS: Attagene CIS-FACTORIAL HepG2 Assay for human Nuclear Receptor Subfamily 1 Group H Member 4 (NR1H4), IR1 submotif (AID 2282946); conditions: IR1 reporter transcription, actives raise or lower the signal
Sequence of Bile acid receptor (Homo sapiens) (Q96RI1 whole entry, looked up): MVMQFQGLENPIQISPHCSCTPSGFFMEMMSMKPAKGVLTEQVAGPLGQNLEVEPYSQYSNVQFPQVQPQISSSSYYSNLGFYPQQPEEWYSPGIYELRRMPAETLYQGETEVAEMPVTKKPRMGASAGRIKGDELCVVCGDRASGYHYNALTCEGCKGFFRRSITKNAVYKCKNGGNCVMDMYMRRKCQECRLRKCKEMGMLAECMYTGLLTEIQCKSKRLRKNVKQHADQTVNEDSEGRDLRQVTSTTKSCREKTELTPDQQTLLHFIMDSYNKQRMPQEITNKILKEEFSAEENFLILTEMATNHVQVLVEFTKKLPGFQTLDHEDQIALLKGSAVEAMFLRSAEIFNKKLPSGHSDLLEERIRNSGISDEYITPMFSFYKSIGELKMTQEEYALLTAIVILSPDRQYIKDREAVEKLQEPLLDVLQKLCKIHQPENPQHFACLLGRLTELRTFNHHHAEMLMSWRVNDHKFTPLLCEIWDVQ
Outline: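 HepG2 cells transiently transfected with multiple cis-promoter-driven reporter units to measure endogenous transcription factor activity; 24 h exposure. Reporter mRNA read by RT-PCR, FAM labelling, HpaI digestion and capillary electrophoresis. Bidirectional fit versus DMSO.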

[2] = ATG_GRE_CIS: Attagene CIS-FACTORIAL HepG2 Assay for human Glucocorticoid Response Elements (GRE) (AID 2282947); conditions: HepG2 GRE cis-reporter, Attagene multiplex mRNA; actives raise or lower the signal
Outline: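 Transiently transfected HepG2 cells carrying GRE cis-reporter units (endogenous TF activity) dosed 24 h; reporter mRNA quantified by RT-PCR, 6-FAM labelling, HpaI digestion and capillary electrophoresis. Bidirectional fit versus DMSO baseline.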

[3] = ATG_ISRE_CIS: Attagene CIS-FACTORIAL HepG2 Assay for human Interferon Regulatory Factor 1 (IRF1) binding to an Interferon-Stimulated Response Element (ISRE) (AID 2282948); conditions: HepG2 ISRE cis-reporter (Attagene), mRNA transcription readout; actives raise or lower the signal
Outline: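 Cell-based cis-reporter assay; HepG2; 24 h exposure; reporter mRNA by RT-PCR plus capillary electrophoresis fluorescence; activity in either direction scored relative to DMSO.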

[4] = ATG_M_06_CIS: Attagene CIS-FACTORIAL HepG2 Assay for M06 Transcription Factor (Internal Marker) (AID 2282950); conditions: HepG2 Attagene CIS-FACTORIAL M06 internal marker reporter; actives raise or lower the signal
Outline: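 Fluorescence-labelled RT-PCR products from cis-promoter reporter units, cut with HpaI and resolved by capillary electrophoresis, give the signal. Cells are human HepG2, dosed for 24 h. Serves as background control, fitted relative to DMSO.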

[5] = target: Hypoxia-inducible factor 1-alpha (Homo sapiens) (UniProt Q16665); assay: ATG_HIF1a_CIS: Attagene CIS-FACTORIAL HepG2 Assay for human Hypoxia Inducible Factor 1 (HIF1A) (AID 2282951); conditions: HepG2 Attagene cis-factorial HIF1a reporter transcription; actives raise or lower the signal
Sequence of Hypoxia-inducible factor 1-alpha (Homo sapiens) (Q16665 whole entry, looked up): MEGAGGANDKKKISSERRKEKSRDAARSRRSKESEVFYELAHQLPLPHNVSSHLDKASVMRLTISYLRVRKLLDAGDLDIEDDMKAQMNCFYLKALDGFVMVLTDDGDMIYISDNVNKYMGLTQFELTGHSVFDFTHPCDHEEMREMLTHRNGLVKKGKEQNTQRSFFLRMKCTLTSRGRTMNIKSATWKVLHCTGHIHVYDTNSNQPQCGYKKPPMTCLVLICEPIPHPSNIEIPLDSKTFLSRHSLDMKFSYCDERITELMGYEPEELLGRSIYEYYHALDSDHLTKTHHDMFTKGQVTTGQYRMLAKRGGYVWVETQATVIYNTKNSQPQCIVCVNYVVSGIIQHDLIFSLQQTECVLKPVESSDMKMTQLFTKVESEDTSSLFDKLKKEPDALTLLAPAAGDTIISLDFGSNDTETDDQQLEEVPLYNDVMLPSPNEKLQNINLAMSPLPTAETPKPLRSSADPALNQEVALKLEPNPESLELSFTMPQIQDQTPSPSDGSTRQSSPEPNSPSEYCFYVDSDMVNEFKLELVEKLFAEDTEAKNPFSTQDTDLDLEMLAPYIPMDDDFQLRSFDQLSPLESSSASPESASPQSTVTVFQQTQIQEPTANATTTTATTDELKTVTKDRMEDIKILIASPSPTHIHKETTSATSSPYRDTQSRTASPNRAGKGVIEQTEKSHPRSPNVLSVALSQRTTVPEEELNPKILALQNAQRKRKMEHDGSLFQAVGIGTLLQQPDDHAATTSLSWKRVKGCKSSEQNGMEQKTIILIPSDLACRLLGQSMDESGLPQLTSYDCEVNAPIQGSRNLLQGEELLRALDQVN
Outline: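 In this multiplexed cell assay, HepG2 cells bearing transfected cis reporters are dosed for 24 h and reporter mRNA is read by RT-PCR plus capillary electrophoresis; signal increases and decreases are both scored against DMSO.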

[6] = target: Hepatocyte nuclear factor 6 (Homo sapiens) (UniProt Q9UBC0); assay: ATG_HNF6_CIS: Attagene CIS-FACTORIAL HepG2 Assay for human Hepatocyte Nuclear Factor 6 (HNF6) (AID 2282952); conditions: HepG2 Attagene cis-factorial HNF6 reporter transcription; actives raise or lower the signal
Sequence of Hepatocyte nuclear factor 6 (Homo sapiens) (Q9UBC0 whole entry, looked up): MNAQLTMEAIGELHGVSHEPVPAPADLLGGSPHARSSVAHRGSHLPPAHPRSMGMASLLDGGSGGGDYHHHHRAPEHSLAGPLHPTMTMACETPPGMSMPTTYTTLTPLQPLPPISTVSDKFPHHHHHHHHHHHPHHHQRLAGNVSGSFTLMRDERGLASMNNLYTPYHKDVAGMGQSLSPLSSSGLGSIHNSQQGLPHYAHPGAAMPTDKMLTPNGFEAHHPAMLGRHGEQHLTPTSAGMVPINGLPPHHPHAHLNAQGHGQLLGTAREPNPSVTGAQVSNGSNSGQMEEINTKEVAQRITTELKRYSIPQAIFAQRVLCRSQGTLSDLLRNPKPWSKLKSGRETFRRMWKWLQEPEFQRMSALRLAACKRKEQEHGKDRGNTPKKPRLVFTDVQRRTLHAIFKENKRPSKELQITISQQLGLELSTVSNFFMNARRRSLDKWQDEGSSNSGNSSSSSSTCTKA
Outline: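 Cells are HepG2 carrying transiently transfected cis-promoter reporter units. Treatment lasts 24 h, after which reporter transcripts are reverse-transcribed, amplified, FAM-labelled and sized by capillary electrophoresis. DMSO serves as baseline.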

[7] = target: Heat shock factor protein 1 (Homo sapiens) (UniProt Q00613); assay: ATG_HSE_CIS: Attagene CIS-FACTORIAL HepG2 Assay for human Heat Shock Transcription Factor 1 (HSE) (AID 2282953); conditions: HepG2 HSE cis-reporter, Attagene RNA transcription; actives raise or lower the signal
Sequence of Heat shock factor protein 1 (Homo sapiens) (Q00613 whole entry, looked up): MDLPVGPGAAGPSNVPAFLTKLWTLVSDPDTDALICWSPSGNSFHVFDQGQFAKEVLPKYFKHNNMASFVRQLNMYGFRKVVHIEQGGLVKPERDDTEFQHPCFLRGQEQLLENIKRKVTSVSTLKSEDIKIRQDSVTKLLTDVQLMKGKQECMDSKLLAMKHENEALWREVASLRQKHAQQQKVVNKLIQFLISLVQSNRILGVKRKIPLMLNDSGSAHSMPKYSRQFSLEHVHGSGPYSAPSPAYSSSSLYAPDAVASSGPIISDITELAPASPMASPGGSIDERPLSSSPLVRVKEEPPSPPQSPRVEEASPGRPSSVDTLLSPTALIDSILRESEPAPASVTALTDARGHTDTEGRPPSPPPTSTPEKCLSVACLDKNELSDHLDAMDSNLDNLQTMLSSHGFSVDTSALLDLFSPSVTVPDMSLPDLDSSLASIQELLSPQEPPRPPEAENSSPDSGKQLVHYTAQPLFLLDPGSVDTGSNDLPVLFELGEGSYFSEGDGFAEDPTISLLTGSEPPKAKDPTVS
Outline: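 After a 24 h incubation with test chemical, transfected HepG2 cells were harvested for RNA; reporter transcripts were measured by RT-PCR and capillary electrophoresis. Values reflect gain or loss of signal relative to DMSO.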

[8] = ATG_MRE_CIS: Attagene CIS-FACTORIAL HepG2 Assay for human Metal Responsive Element (MRE) (AID 2282954); conditions: HepG2 MRE cis-reporter transcription, Attagene multiplex; actives raise or lower the signal
Outline: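 HepG2 cells transiently transfected with cis-element-driven reporter units; mRNA measured 24 h after dosing. Reporter transcripts quantified by RT-PCR, FAM labelling, HpaI digestion and capillary electrophoresis; bidirectional fit versus DMSO.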

[9] = ATG_PBREM_CIS: Attagene CIS-FACTORIAL HepG2 Assay for human Phenobarbital-responsive Enhancer Module (PBREM) (AID 2282955); conditions: HepG2 PBREM cis-reporter, Attagene multiplexed transcription; actives raise or lower the signal
Outline: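 After a 24 h incubation with test chemical, transfected HepG2 cells yield total RNA; reporter-specific RT-PCR products are fluorescently labelled, HpaI-digested and resolved by capillary electrophoresis against ROX size standards.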

[10] = target: Paired box protein Pax-6 (Homo sapiens) (UniProt P26367); assay: ATG_Pax6_CIS: Attagene CIS-FACTORIAL HepG2 Assay for human Paired Box 6 (PAX6) (AID 2282956); conditions: HepG2 CIS-FACTORIAL PAX6 reporter transcription, RNA readout; actives raise or lower the signal
Sequence of Paired box protein Pax-6 (Homo sapiens) (P26367 whole entry, looked up): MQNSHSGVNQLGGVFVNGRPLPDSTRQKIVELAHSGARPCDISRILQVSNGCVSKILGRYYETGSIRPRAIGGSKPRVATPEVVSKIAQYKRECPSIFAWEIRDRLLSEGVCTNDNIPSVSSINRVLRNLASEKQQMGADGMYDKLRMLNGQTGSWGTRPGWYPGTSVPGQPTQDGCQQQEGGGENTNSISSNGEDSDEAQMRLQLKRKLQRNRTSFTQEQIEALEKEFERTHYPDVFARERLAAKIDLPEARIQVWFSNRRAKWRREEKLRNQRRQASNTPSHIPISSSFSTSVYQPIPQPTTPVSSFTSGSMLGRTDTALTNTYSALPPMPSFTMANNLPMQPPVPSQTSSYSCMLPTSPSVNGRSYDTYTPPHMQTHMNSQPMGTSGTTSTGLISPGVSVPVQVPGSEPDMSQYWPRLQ
Outline: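 Multiplexed cis-reporter HepG2 system; 24 h treatment; reporter mRNA read by RT-PCR/CE fluorescence; bidirectional fit vs DMSO.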

[11] = ATG_PXRE_CIS: Attagene CIS-FACTORIAL HepG2 Assay for human Pregnane X Receptor Element (PXRE) (AID 2282957); conditions: HepG2 Attagene CIS-FACTORIAL PXRE reporter, mRNA; actives raise or lower the signal
Outline: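 Multiplexed cis-reporter assay in transiently transfected human HepG2 cells; 24 h chemical exposure. Reporter transcripts quantified by RT-PCR with fluorescent labeling and capillary electrophoresis.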

[12] = ATG_PPRE_CIS: Attagene CIS-FACTORIAL HepG2 Assay for human Peroxisome Proliferator-activated Response Element (PPRE) (AID 2282958); conditions: HepG2 PPRE cis-element reporter, Attagene transcription factor profiling; actives raise or lower the signal
Outline: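 Multiplexed reporter transcription units under cis-regulatory promoters were transfected into HepG2 cells to capture endogenous factor activity. A 24 h incubation preceded RNA isolation and fluorescent RT-PCR fragment analysis.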

[13] = ATG_RORE_CIS: Attagene CIS-FACTORIAL HepG2 Assay for human RAR-related Orphan Receptor Element (RORE) (AID 2282959); conditions: HepG2 Attagene cis-factorial RORE reporter, mRNA; actives raise or lower the signal
Outline: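 Fluorescence intensity of reporter-specific cDNA fragments, separated by capillary electrophoresis, gives the signal. Source: HepG2 liver cells transiently transfected with cis-element reporters and exposed 24 h; DMSO-normalized bidirectional fit.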

[14] = ATG_Sox_CIS: Attagene CIS-FACTORIAL HepG2 Assay for human SRY-box transcription factor (SOX) (AID 2282960); conditions: HepG2 Attagene cis-factorial SOX reporter, mRNA; actives raise or lower the signal
Outline: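 After 24 h of chemical treatment, transfected HepG2 reporter cells are lysed for total RNA. Transcript levels come from RT-PCR with labelled primer extension and capillary electrophoresis, analysed bidirectionally versus DMSO.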

[15] = target: Transcription factor Sp1 (Homo sapiens) (UniProt P08047); assay: ATG_Sp1_CIS: Attagene CIS-FACTORIAL HepG2 Assay for human Specificity Protein 1 (Sp1) (AID 2282961); conditions: HepG2 Sp1 cis-reporter transcription, actives raise or lower the signal
Sequence of Transcription factor Sp1 (Homo sapiens) (P08047 whole entry, looked up): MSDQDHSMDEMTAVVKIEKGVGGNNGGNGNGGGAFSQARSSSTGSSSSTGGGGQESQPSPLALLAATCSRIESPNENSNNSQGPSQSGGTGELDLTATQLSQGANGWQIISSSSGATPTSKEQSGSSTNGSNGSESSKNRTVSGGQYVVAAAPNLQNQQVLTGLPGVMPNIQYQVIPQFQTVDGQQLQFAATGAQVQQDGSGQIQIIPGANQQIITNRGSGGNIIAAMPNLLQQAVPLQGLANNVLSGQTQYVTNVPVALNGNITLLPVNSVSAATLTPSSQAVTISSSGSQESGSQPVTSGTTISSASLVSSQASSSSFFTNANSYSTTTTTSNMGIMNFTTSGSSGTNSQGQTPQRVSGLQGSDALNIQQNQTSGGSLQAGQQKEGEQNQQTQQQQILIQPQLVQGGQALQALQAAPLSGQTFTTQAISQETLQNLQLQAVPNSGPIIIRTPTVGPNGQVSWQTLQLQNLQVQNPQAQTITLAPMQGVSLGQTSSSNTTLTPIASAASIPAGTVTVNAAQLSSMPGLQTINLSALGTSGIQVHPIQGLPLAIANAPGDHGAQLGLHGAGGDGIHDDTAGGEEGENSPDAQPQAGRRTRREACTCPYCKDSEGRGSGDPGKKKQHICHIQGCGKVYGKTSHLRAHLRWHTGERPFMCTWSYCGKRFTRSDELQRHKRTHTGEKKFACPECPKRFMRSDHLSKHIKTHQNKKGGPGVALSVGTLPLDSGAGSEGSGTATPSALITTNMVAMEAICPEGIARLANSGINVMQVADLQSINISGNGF
Outline: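 Sp1-driven reporter mRNA, read as capillary electrophoresis fluorescence after RT-PCR, in transiently transfected HepG2 cells dosed for 24 h; signal change in either direction relative to DMSO.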

[16] = ATG_SREBP_CIS: Attagene CIS-FACTORIAL HepG2 Assay for human Sterol Regulatory Element Binding (SREBP) (AID 2282962); conditions: HepG2 Attagene cis-factorial SREBP reporter, mRNA; actives raise or lower the signal
Outline: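 mRNA induction of transfected cis-promoter reporters in HepG2 cells, 24 h post-dose. Detection: RT-PCR with 6-FAM-labelled products, HpaI digest, capillary electrophoresis. DMSO served as negative control and baseline.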

[17] = target: Signal transducer and activator of transcription 3 (Homo sapiens) (UniProt P40763); assay: ATG_STAT3_CIS: Attagene CIS-FACTORIAL HepG2 Assay for human Signal Transducer and Activator of Transcription 3 (STAT3) (AID 2282963); conditions: HepG2, Attagene cis-factorial STAT3 reporter transcription; actives raise or lower the signal
Sequence of Signal transducer and activator of transcription 3 (Homo sapiens) (P40763 whole entry, looked up): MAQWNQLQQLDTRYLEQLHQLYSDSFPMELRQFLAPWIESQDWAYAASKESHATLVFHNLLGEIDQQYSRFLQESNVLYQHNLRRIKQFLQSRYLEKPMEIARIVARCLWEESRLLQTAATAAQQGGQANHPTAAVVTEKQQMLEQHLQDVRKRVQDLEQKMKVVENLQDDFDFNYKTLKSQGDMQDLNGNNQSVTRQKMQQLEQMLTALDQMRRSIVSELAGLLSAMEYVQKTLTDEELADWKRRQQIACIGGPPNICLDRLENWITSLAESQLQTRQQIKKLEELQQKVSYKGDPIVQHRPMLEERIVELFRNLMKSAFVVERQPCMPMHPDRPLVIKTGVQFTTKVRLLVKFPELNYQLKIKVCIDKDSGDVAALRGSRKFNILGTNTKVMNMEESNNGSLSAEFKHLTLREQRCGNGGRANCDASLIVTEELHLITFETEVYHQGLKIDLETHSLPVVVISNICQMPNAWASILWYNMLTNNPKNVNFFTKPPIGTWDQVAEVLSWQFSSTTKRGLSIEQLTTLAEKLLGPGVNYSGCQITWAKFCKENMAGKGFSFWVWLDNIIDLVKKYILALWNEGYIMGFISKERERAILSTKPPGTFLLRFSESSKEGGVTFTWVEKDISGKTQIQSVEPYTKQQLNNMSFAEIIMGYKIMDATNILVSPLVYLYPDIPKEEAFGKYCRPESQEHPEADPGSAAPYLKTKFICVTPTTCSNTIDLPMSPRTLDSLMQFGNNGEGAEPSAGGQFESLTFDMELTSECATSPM
Outline: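 HepG2 cells transiently transfected with multiple cis-element-driven reporter units report endogenous transcription factor activity. After 24 h compound exposure, reporter mRNA is measured by RT-PCR, 6-FAM labelling, HpaI digestion and capillary electrophoresis. Fitted bidirectionally versus DMSO.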

[18] = ATG_TA_CIS: Attagene CIS-FACTORIAL HepG2 Assay for human TA Basal Promoter (AID 2282964); conditions: HepG2 Attagene CIS-factorial TA basal promoter reporter; actives raise or lower the signal
Outline: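 Multiplexed mRNA reporter assay, HepG2, 24 h. Reporter cDNA amplified, 6-FAM primer-extended, HpaI-cut, CE-sized; DMSO = negative control and baseline.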

[19] = ATG_M_32_CIS: Attagene CIS-FACTORIAL HepG2 Assay for M32 Transcription Factor (Internal Marker) (AID 2282949); conditions: HepG2 Attagene cis-factorial M32 reporter, mRNA; actives raise or lower the signal;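 further: background control marker of the multiplexed CIS panel rather than a real target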
Outline: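 HepG2 cells transiently transfected with multiplexed cis-regulated reporter units, dosed 24 h. Reporter mRNA quantified by RT-PCR, 6-FAM labelling, HpaI digestion and capillary electrophoresis; bidirectional fit vs DMSO.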

Measured: AC50

O=C(OCCOCCOCCOC(=O)c1ccccc1)c1ccccc1
not listed: [19]
inactive: all other assays above

N=C(N)C(F)(F)C(F)(F)C(F)(F)C(F)(F)C(F)(F)C(F)(F)C(F)(F)F
active: [5] 242 µM
not listed: [11]
inactive: all other assays above

CC(C)(C)c1ccc(OC2CCCCC2O)cc1 (stereo not drawn)
active: [9] 26.1 µM | [11] 1.73 µM | [16] 26.5 µM
inactive: all other assays above

CCCCOCCOCCOC(=O)CCCCC(=O)OCCOCCOCCCC
active: [11] 26.9 µM
inactive: all other assays above

O=S(=O)(O)c1ccc2ccccc2c1
active: [11] 11.2 µM and 91 µM
not listed: [2] | [9] | [13] | [19]
inactive: all other assays above

COC(=O)CCC(F)(F)C(F)(F)C(F)(F)C(F)(F)F
inactive: all assays above
